In PubChem BioAssay (NCI):
About 83,000 compounds went through this panel and 20% of them were active in at least one assay; those are over-represented in the sample as a whole.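 Each cell line was grown in a 96-well plate and treated with one concentration of compound for 48 hours. Values below 10 were considered active.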 A number with no mark means an inactive call. Activity calls are given as the source filed them.

Key:
Assay in all cases: NCI-60 one-dose screen, 48 h (100 = growth as untreated, 0 = no growth, -100 = all killed)
Settings in all cases: 10 µM unless noted
NCI-H23 lung = system: NCI-H23 lung
NCI-H226 lung = system: NCI-H226 lung
NCI-H322M lung = system: NCI-H322M lung
HOP-62 NSCLC = system: HOP-62 NSCLC
NCI-H460 lung = system: NCI-H460 lung
HOP-92 NSCLC = system: HOP-92 NSCLC
NCI-H522 lung = system: NCI-H522 lung
A549/ATCC NSCLC = system: A549/ATCC NSCLC
786-0 renal = system: 786-0 renal
COLO 205 colon = system: COLO 205 colon

Structure (SMILES) | growth (NCI-H23 lung) | growth (NCI-H226 lung) | growth (NCI-H322M lung) | growth (HOP-62 NSCLC) | growth (NCI-H460 lung) | growth (HOP-92 NSCLC) | growth (NCI-H522 lung) | growth (A549/ATCC NSCLC) | growth (786-0 renal) | growth (COLO 205 colon)
CO[C@H]1CC[C@@]2(C)C(=CC[C@H]3[C@@H]4C[C@H](O)C[C@@]4(C)CC[C@@H]32)C1 | 67.8% | 82.4% | 91.3% | 62.4% | 42.9% | 35.6% | 71.6% | 81.9% | 61.5% | 61.5%
CC(=O)Nc1ccc2nc3ccc(NC(C)=O)cc3[n+](-c3ccccc3)c2c1 | 104% | 127% | 109% | 103% | 108% | 136% | 88% | 106% | 102% | 109%
CCN(CC)c1ccc2cc(C(Nc3ccc(C)cc3)c3nnnn3C(C)(C)C)c(=O)oc2c1 (stereo not given) | 95.1% | 85% | 103% | 103% | 91.9% | 81% | 82.8% | 85.4% | 96% | 110%
O=C(Nc1cccnc1)c1ccc2ccc3ccc(C(=O)Nc4cccnc4)nc3c2n1 | 23.1% | 4.52% (active) | 10.5% | 9.18% (active) | 1.69% (active) | 23.9% | 30.7% | 22.1% | 19.9% | 13.2%
O=C(C[n+]1ccn(CC(OCc2ccc(Cl)cc2Cl)c2ccc(Cl)cc2Cl)c1)c1ccc(F)cc1 (stereo not given) | -87.8% (active) | -76.4% (active) | -89.3% (active) | -91.3% (active) | -86.1% (active) | -87.5% (active) | -82.2% (active) | 29.9% | -94.3% (active) | -84.8% (active)
O=c1[nH]c(CN2CCN(c3cccc(Cl)c3)CC2)nc2cc(Cl)ccc12 | 84.9% | 87.6% | 113% | 89.7% | 104% | 105% | 66.6% | 88.9% | 90% | 106%
CCCCCCCCCCCCCCNC(=O)Nc1ccc(Cl)c(Cl)c1 | -0.614% (active) | 18.5% | 108% | 56.6% | 86.6% | 9.28% (active) | -7% (active) | 77.8% | 12.3% | 31.7%
CC1=CC[C@@H]2C(C)(C)C(=O)CC[C@@]2(C)[C@@H]1COc1ccc2ccc(=O)oc2c1 | 83% | 43.8% | 89.3% | 97.5% | 89.2% | 73.9% | 53.6% | 62.2% | 89.9% | 71.1%
Cn1cc(-c2nnc(-c3cn(C)c4ncc(Br)cc34)o2)c2ccccc21 | 90.4% | 93% | 97.7% | 82.5% | 98.2% | 77.1% | 57.3% | 87.4% | 105% | 76%
Cn1cc(-c2noc(-c3cn(C)c4ncc(Br)cc34)n2)c2cc(Cl)ccc21 | 75.1% | 88% | 47.4% | 50.5% | 25.8% | 76.7% | 63.1% | 96.6% | 53.7% | 66.4%
O=C(NCc1ccc(Cn2c(=O)sn(-c3ccccc3)c2=O)cc1)OCc1ccc2c(Br)cc(Br)c(O)c2n1 | -47.2% (active) | -25.8% (active) | 43.1% | -48.4% (active) | -21% (active) | -58.7% (active) | -47.1% (active) | -52.3% (active) | -78.7% (active) | -75.6% (active)
C#CCOc1ccc(C2=NN(CC3CC3)C3N=C(Cl)c4ncn(CC5CC5)c4N23)cc1OCC#C (stereo not given) | 85.7% | 76.4% | 76.1% | 83.8% | 69.6% | 61.7% | 60.6% | 71.4% | 93.6% | 78.9%
CC1(C(=O)O)CCC(N)(C(=O)O)C1(C)C (stereo not given) | 113% | 108% | 108% | 99.5% | 117% | 89.4% | 97.1% | 110% | 109% | 104%
